Drawing on PubChem BioAssay, this text covers z-score and composite z-score for six compounds.

Experiment [1] can be described thus: A549 cell viability effects, profiling panel, calcein-AM fluorescence, 48 h, basal (AID 1162). Note: test concentration not given here. The conditions noted are these: higher = more signal.
Experiment [2] is described as follows: adipocyte viability effects, profiling panel, cell-based, 3T3-L1 adipocytes, calcein-AM fluorescence, 48 h, basal (AID 1163). Note: test concentration not given here. The conditions noted are these: 3T3-L1 adipocytes viability, higher = more signal.
Experiment [3] in a line: HepG2 cell viability effects, profiling panel, calcein-AM fluorescence, 48 h, basal (AID 1164). Note: test concentration not given here. The note with it: higher = more signal.
Experiment [4] is described as follows: MM1S cell viability effects, profiling panel, calcein-AM fluorescence, 48 h, basal (AID 1165).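 Note: viability of MM1S multiple myeloma cells under basal unstimulated conditions; test concentration not given here.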 The conditions noted are these: higher = more signal.
A short description of experiment [5]: basal RPMI8226 viability, no added stimulus, profiling panel, cell-based, calcein-AM fluorescence, 48 h, PK04 Diversity Set (AID 1166).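 Note: cells grown under basal conditions without added stimulus; test concentration not given here.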 The conditions noted are these: RPMI8226 myeloma viability, higher = more signal.
Experiment [6] in a line: basal HepG2 mitochondrial membrane potential changes, profiling panel, cell-based, JC-1 fluorescence, 24 h, 100 nL compound (AID 1167). Note: test concentration not given here. The note with it: higher = more signal.
Experiment [7] in a line: basal 3T3-L1 adipocyte mitochondrial potential changes, profiling panel, cell-based, JC-1 fluorescence, 3T3-L1 adipocytes, 24 h, 100 nL compound (AID 1168). Note: test concentration not given here. The note with it: JC-1 mitochondrial fluorescence, higher = more signal, called active from +8 up or from −8 down.
The nature of experiment [8]: basal RPMI8226 mitochondrial membrane potential changes, profiling panel, cell-based, JC-1 fluorescence, 24 h, 100 nL compound (AID 1169). Note: test concentration not given here. The note with it: RPMI8226 myeloma, JC-1 mitochondrial potential fluorescence, higher = more signal.
The nature of experiment [9]: basal MM1S mitochondrial membrane potential changes, profiling panel, cell-based, JC-1 fluorescence, 24 h, 100 nL compound (AID 1170). Note: test concentration not given here. The note with it: higher = more signal.
Experiment [10] is described as follows: A549 lung cancer cell viability effects, profiling panel, resazurin fluorescence, 24 h, PK04 Diversity Set (AID 1171). Note: test concentration not given here. The conditions noted are these: higher = more signal, called active from +8 up or from −8 down. In general terms: Alamar Blue is a resazurin reagent that responds to reducing activity.
The nature of experiment [11]: HepG2 liver cancer cell viability effects, profiling panel, resazurin fluorescence, 24 h, PK04 Diversity Set (AID 1172). Note: test concentration not given here. The note with it: higher = more signal.
A short description of experiment [12]: basal S. cerevisiae growth modulation, no modifier, primary screen, OD600, strain BY4716, 24 h, basal condition (AID 1173). The conditions noted are these: OD600, 24 h, higher = more signal, called active from +8 up or from −8 down.
Experiment [13] is described as follows: MM1S myeloma cell viability, profiling panel, resazurin fluorescence, basal, 24 h, PK04 Diversity Set (AID 1174).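 Note: MM1S multiple myeloma cell line; test concentration not given here.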 The note with it: higher = more signal, called active from +8 up or from −8 down.
Experiment [14] has as its target Dihydroorotate dehydrogenase (quinone), mitochondrial (Plasmodium falciparum (isolate 3D7)) (UniProt Q08210). The experiment is described as follows: PfDHODH enzyme inhibitors, primary screen, biochemical, C-terminal His tag, absorbance 600 nm (AID 1175).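 Note: recombinant parasite enzyme with a five histidine tag at its C terminus; test concentration not given here.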 The conditions noted are these: DCIP absorbance 600 nm, higher = more signal, called active from +8 up or from −8 down.

A short description of experiment [15]: P. aeruginosa biofilm formation inhibitors, primary screen, strain PAO1, LB-PBS medium, absorbance 600 nm (AID 1176). Note: test concentration not given here. The note with it: P. aeruginosa PAO1 growth/biofilm, A600, 12 h; higher = more signal.
A short description of experiment [16]: S. cerevisiae RM11-1a growth modifiers, primary screen, strain RM11-1a, OD600, basal, 24 h (AID 1177).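 Note: cultures grown under basal conditions with no added stressor; test concentration not given here.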 The conditions noted are these: OD600, 24 h, higher = more signal, called active from +8 up or from −8 down.
Experiment [17] in a line: E. coli acrAB mutant growth effects, primary screen, E. coli filamentation inducers, strain DRC39, OD650, 24 h (AID 1178).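 Note: growth measured as culture turbidity by optical density at 650 nm; test concentration not given here.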 The note with it: higher = more signal, called active from +8 up or from −8 down.
The nature of experiment [18]: E. coli acrAB mutant growth effects, primary screen, E. coli filamentation inducers, strain DRC39, OD650, 48 h (AID 1179).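 Note: screen aims at cell division blockers that make cells filament.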 The note with it: E. coli DRC39 delta-acrAB growth, higher = more signal, called active from +8 up or from −8 down.
Experiment [19] is described as follows: RPMI8226 myeloma cell viability, profiling panel, resazurin fluorescence, basal, 24 h, PK04 Diversity Set (AID 1180).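 Note: RPMI8826 multiple myeloma cell line at 5000 cells per well; test concentration not given here.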 The conditions noted are these: higher = more signal.
Experiment [20] concerns the target E3 ubiquitin-protein ligase XIAP (Homo sapiens) (UniProt P98170). Kind of experiment: XIAP binders, primary screen, biophysical, small-molecule microarray, fluorescence 635 nm (AID 1181).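 Note: score merges 667 nm emission and signal to noise over triplicate slides.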 The conditions noted are these: small-molecule microarray binding, higher = more signal.

Molecules are shown by their SMILES. Several values for one entry are separate records, joined by “and”; a condition that tells them apart may be missing. Identical values can stand only once. Activity calls are given as the source filed them. Unless noted, the rule behind the calls is not given here.

E3 ubiquitin-protein ligase XIAP (Homo sapiens), sequence (P98170 whole entry, looked up): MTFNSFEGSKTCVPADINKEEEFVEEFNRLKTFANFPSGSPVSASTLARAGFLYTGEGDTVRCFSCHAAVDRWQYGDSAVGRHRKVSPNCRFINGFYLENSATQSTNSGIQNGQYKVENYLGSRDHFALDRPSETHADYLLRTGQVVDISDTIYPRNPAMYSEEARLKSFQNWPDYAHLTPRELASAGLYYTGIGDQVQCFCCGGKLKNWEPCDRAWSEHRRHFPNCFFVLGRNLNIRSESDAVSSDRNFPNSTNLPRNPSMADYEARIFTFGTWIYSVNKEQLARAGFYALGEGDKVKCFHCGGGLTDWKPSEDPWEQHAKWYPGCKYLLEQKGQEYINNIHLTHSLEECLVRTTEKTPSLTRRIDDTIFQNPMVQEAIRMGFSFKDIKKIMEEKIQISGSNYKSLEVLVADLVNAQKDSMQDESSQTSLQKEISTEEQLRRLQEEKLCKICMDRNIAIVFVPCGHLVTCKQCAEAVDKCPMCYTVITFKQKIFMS
Dihydroorotate dehydrogenase (quinone), mitochondrial (Plasmodium falciparum (isolate 3D7)), sequence (Q08210 whole entry, looked up): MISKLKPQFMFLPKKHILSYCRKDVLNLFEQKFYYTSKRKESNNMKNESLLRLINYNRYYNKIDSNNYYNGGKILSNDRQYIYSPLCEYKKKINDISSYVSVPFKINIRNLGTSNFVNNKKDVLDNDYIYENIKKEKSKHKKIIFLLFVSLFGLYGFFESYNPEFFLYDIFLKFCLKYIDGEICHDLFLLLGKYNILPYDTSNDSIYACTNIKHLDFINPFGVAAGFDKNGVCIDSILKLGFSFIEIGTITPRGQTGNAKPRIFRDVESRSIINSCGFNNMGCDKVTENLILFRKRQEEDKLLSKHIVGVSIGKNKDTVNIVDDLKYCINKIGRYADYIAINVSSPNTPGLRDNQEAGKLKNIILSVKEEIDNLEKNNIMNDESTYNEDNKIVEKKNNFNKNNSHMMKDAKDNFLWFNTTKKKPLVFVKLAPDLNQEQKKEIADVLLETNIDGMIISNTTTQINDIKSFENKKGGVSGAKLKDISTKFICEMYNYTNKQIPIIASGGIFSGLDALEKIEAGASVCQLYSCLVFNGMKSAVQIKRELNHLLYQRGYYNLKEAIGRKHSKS

On to `C#CCN1C(/C=C/c2ccccc2)C(=O)OC[C@H]1c1ccccc1` (stereo not given in full), for which the z-score was -0.002 and -0.112 in experiment [1]; 1.74 and 0.227 in experiment [2]; -0.0288 and -0.167 in experiment [3]; -0.0906 and -0.0281 in [4]; -0.712 and -1.8 in experiment [5]; 1.04 and 0.221 in experiment [6]. The z-score in experiment [7] is 1.37 (inactive) and 0.0383 (inactive); in experiment [8] it was -0.749 and 0.481; in [9], -0.328 and -1.12; in experiment [10] it was -0.925 (inactive) and 1.15 (inactive); in [11] it was 0.0256 and 1.82; in experiment [12], -5.79 (inactive) and -4.84 (inactive). The z-score in experiment [13] is 0.911 (inactive) and 0.42 (inactive); in [15] it was -0.73 (inactive); in experiment [16], -2.77 (inactive) and -0.151 (inactive); in [17], 2.04 (inactive) and 0.715 (inactive); in experiment [18], 0.639 (inactive) and -0.294 (inactive); in [19] it was 0.681 and 1.36. The composite z-score is -3.42 (inactive) and -0.43 (inactive) in [14]; 0.0727 and -0.0871 in [20].
With `C=C[C@H](C)[C@@H](O)c1ccc(OCCO)cc1`, the z-score was 0.235 and -0.066 in experiment [1]; 0.101 and -0.192 in [2]; -0.211 and 0.619 in experiment [3]; 0.529 and -0.301 in experiment [4]; -0.528 and 0.864 in experiment [5]; -0.368 and 0.814 in experiment [6]. Moreover, the z-score in experiment [7] is 0.428 (inactive) and 0.45 (inactive); in experiment [8], -0.961 and 0.99; in [9], 0.976 and -0.205; in experiment [10], 0.0233 (inactive) and -0.361 (inactive); in experiment [11], 0.0272 and -0.227; in [12], -1.41 (inactive) and -2.08 (inactive). For the same compound, the z-score in experiment [13] was -0.246 (inactive) and -0.5 (inactive); in [15] it was 0.684 (inactive) and 0.486 (inactive); in experiment [16], -0.371 (inactive) and 0.526 (inactive); in [17], -0.748 (inactive) and 0.371 (inactive); in experiment [18], -0.902 (inactive) and 0.418 (inactive); in [19], 0.0577 and -0.603. In addition, the composite z-score in experiment [14] is 0.14 (inactive) and -0.263 (inactive); in experiment [20], 0.074 and 0.18.
For the compound `Cc1ccc(S(=O)(=O)N[C@H]2COC(=O)[C@@H](C)COC(=O)[C@H](C)NC(=O)CC=C[C@H]2C)cc1`, the z-score was 0.437 in experiment [1]; 0.0608 in experiment [2]; -0.107 in experiment [3]; 0.143 in [4]; 0.0608 in [5]; 0.125 in experiment [6]. For the same compound, the z-score in [7] is 0.198 (inactive); in experiment [8], -0.137; in experiment [9], 0.894; in experiment [10], 1.57 (inactive); in experiment [11] it was 0.949; in [12], -0.878 (inactive). Further, the z-score in experiment [13] is 0.799 (inactive); in experiment [15], -0.814 (inactive); in [16], -0.233 (inactive); in experiment [17], 0.45 (inactive); in experiment [18], -0.166 (inactive); in experiment [19], 1.23. In addition, the composite z-score was -0.0791 (inactive) in [14] and -0.43 in [20].
Consider `C=CC[C@H](O)c1ccc(OCCO)cc1`, for which the z-score is -0.168 and -0.248 in [1]; -0.219 and -0.258 in experiment [2]; -0.267 and 0.456 in experiment [3]; 0.842 and -1.08 in [4]; -0.252 and -0.209 in experiment [5]; -0.301 and -0.603 in experiment [6]. Also, the z-score was -0.315 (inactive) and 0.251 (inactive) in experiment [7]; -0.0607 and 0.117 in experiment [8]; 0.319 and -0.662 in [9]; -0.233 (inactive) and -0.884 (inactive) in [10]; 0.116 and -0.551 in [11]; -1.47 (inactive) and -1.79 (inactive) in [12]. Also, the z-score was -0.567 (inactive) and -0.911 (inactive) in [13]; 0.225 (inactive) and -0.0818 (inactive) in experiment [15]; -0.0329 (inactive) and -0.774 (inactive) in experiment [16]; 0.375 (inactive) and -0.241 (inactive) in experiment [17]; 0.333 (inactive) and -0.405 (inactive) in experiment [18]; -0.535 and 0.0681 in experiment [19]. Besides, the composite z-score in [14] was -0.364 (inactive) and -0.704 (inactive); in experiment [20], 0.0697 and -0.152.
With `Cc1ccc(S(=O)(=O)N[C@@H]2COC(=O)CC=C[C@@H](C)[C@@H]3C=C[C@H](O)[C@@H](COC(=O)CC=C[C@H]2C)O3)cc1`, the z-score is 0.616 and -0.418 in experiment [1]; -0.347 and -0.476 in experiment [2]; 0.664 and -1.95 in [3]; 0.0847 and -1.25 in experiment [4]; 0.0913 and -0.776 in [5]; -0.0139 and 0.344 in experiment [6]. In addition, the z-score in experiment [7] is -0.0698 (inactive) and 0.134 (inactive); in experiment [8], -0.858 and 1.11; in experiment [9] it was 1.32 and -1.69; in experiment [10], 0.0086 (inactive) and 0.658 (inactive); in experiment [11], -0.29 and 0.458; in experiment [12], -0.595 (inactive) and 0.228 (inactive). For the same compound, the z-score in experiment [13] was -0.0856 (inactive) and 0.441 (inactive); in experiment [15], -0.212 (inactive) and -0.0781 (inactive); in [16], -0.169 (inactive) and -0.14 (inactive); in [17], 0.245 (inactive) and -1.15 (inactive); in experiment [18], 0.0957 (inactive) and -0.599 (inactive); in experiment [19], -0.541 and 0.341. Moreover, the composite z-score in experiment [14] was 0.178 (inactive) and -4.95 (inactive); in experiment [20], -0.138 and -0.124.
As to `C=CCN(CCCC)C(=O)C(c1cccs1)N(C(=O)/C=C\C(=O)O)c1ccc(CCO)cc1` (stereo not given), the z-score in [1] was -0.178 and 0.505; in experiment [2], -0.0575 and -0.458; in experiment [3] it was 0.267 and 1.02; in [4], 1.72 and 1.52; in experiment [5], 0.657 and -0.192; in [6] it was 0.484 and -0.279. The z-score in experiment [7] was -0.527 (inactive) and 0.0402 (inactive); in experiment [8], -0.996 and 0.19; in [9], -0.874 and -0.407; in experiment [10], 0.0696 (inactive) and -0.0804 (inactive); in experiment [11] it was -0.289 and -0.837; in [12], -0.561 (inactive) and -0.0853 (inactive). The z-score in [13] is -0.508 (inactive) and -2.49 (inactive); in experiment [15], -0.208 (inactive) and -0.469 (inactive); in experiment [16], 0.24 (inactive) and 0.473 (inactive); in [17], 0.596 (inactive) and 0.709 (inactive); in experiment [18], 0.597 (inactive) and 0.915 (inactive); in [19], -0.213 and -0.931. For the same compound, the composite z-score in [14] was -0.133 (inactive) and 0.117 (inactive); in [20], -0.102 and 0.0641.
